Results reported in PubChem BioAssay (NCI).
Compounds without any hit were thinned out: in the full panel of roughly 83,000, 20% have a hit.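 Testing used 96-well plates and a 48-hour single-concentration exposure. Example: -40 means 40% of the starting cells died.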 The source made the active and inactive calls. The calls were made as follows: active = growth percent below 10; inactive = the rest.

Assays:
Assay in all cases: NCI-60 one-dose screen, 48 h (100 = growth as untreated, 0 = no growth, -100 = all killed)
Conditions in all cases: 10 µM unless noted
NCI-H23 lung = test system: NCI-H23 lung
NCI-H226 lung = test system: NCI-H226 lung
NCI-H322M lung = test system: NCI-H322M lung
HOP-62 NSCLC = test system: HOP-62 NSCLC
NCI-H460 lung = test system: NCI-H460 lung
HOP-92 NSCLC = test system: HOP-92 NSCLC
NCI-H522 lung = test system: NCI-H522 lung
A549/ATCC NSCLC = test system: A549/ATCC NSCLC
786-0 renal = test system: 786-0 renal
COLO 205 colon = test system: COLO 205 colon
DU-145 prostate = test system: DU-145 prostate
K-562 leukemia = test system: K-562 leukemia
MALME-3M melanoma = test system: MALME-3M melanoma
MDA-MB-231 breast = test system: MDA-MB-231 breast
RXF 393 renal = test system: RXF 393 renal
SF-268 CNS = test system: SF-268 CNS
SF-295 CNS = test system: SF-295 CNS
SF-539 CNS = test system: SF-539 CNS
UACC-257 melanoma = test system: UACC-257 melanoma
M14 melanoma = test system: M14 melanoma

Measured: growth

[O-]/[N+](=C\c1ccc(-n2cc(Cc3ccccc3Cc3cn(-c4ccc(/C=[N+](/[O-])c5ccccc5)cc4)nn3)nn2)cc1)c1ccccc1
inactive: NCI-H23 lung 94.7% | NCI-H226 lung 101% | NCI-H322M lung 93.3% | HOP-62 NSCLC 100% | NCI-H460 lung 108% | HOP-92 NSCLC 112% | NCI-H522 lung 97% | A549/ATCC NSCLC 105% | 786-0 renal 97.5% | COLO 205 colon 107% | DU-145 prostate 106% | K-562 leukemia 86.6% | MALME-3M melanoma 102% | MDA-MB-231 breast 103% | RXF 393 renal 116% | SF-268 CNS 92.8% | SF-295 CNS 99.5% | SF-539 CNS 92.2% | UACC-257 melanoma 108% | M14 melanoma 101%

CN(/C(N)=N/N=C/c1c2ccccc2cc2ccccc12)C1CCCCC1
inactive: NCI-H23 lung 16.1% | NCI-H226 lung 64.3% | NCI-H322M lung 73.6% | HOP-62 NSCLC 75.8% | NCI-H460 lung 43.6% | NCI-H522 lung 40.9% | A549/ATCC NSCLC 43.4% | 786-0 renal 49.5% | DU-145 prostate 57.6% | K-562 leukemia 12.9% | MALME-3M melanoma 39.8% | MDA-MB-231 breast 59.9% | RXF 393 renal 48.1% | SF-268 CNS 72.4% | SF-295 CNS 45.7% | SF-539 CNS 73.9% | UACC-257 melanoma 64.3% | M14 melanoma 37.7%
active: HOP-92 NSCLC -5.84% | COLO 205 colon -55.5%

COc1cc(OC)c(NC(=O)c2cc3ccccc3cc2O)cc1Cl
inactive: NCI-H23 lung 10.7% | NCI-H226 lung 77% | NCI-H322M lung 40.2% | HOP-62 NSCLC 68.2% | NCI-H460 lung 11.2% | A549/ATCC NSCLC 32.1% | 786-0 renal 27.4% | COLO 205 colon 66.6% | DU-145 prostate 46.4% | K-562 leukemia 23.4% | MALME-3M melanoma 19.5% | MDA-MB-231 breast 70.4% | RXF 393 renal 120% | SF-268 CNS 51.2% | SF-295 CNS 53.3% | SF-539 CNS 52.9% | UACC-257 melanoma 59.8% | M14 melanoma 42.1%
active: HOP-92 NSCLC -31.2% | NCI-H522 lung -19.9%

COc1cc(-c2cncn2-c2ccc(-c3nc4ccc(F)cc4s3)cc2)ccc1F
inactive: NCI-H23 lung 71% | NCI-H226 lung 85.2% | NCI-H322M lung 103% | HOP-62 NSCLC 102% | NCI-H460 lung 35.4% | HOP-92 NSCLC 94.3% | NCI-H522 lung 55.9% | A549/ATCC NSCLC 69.1% | 786-0 renal 90.8% | COLO 205 colon 82.7% | K-562 leukemia 62.8% | MALME-3M melanoma 99.3% | MDA-MB-231 breast 103% | RXF 393 renal 52.5% | SF-268 CNS 81.3% | SF-295 CNS 90% | SF-539 CNS 92.8% | UACC-257 melanoma 79.7% | M14 melanoma 102%
active: DU-145 prostate -7.18%

COC12C=C/C(=C(/C(=O)OCc3ccncc3)C(=O)CCCCCCCCC3(OC)C=C/C(=C(/C(=O)OCc4ccncc4)C(=O)CCCCCCCC1)O3)O2
inactive: HOP-62 NSCLC 16.7%
active: NCI-H23 lung -61.1% | NCI-H226 lung -64.7% | NCI-H322M lung -63.2% | NCI-H460 lung 1.88% | HOP-92 NSCLC -48.9% | NCI-H522 lung -41% | A549/ATCC NSCLC 9.15% | 786-0 renal -50.9% | COLO 205 colon -25% | DU-145 prostate -60.7% | K-562 leukemia -4.08% | MALME-3M melanoma -67.7% | MDA-MB-231 breast 1.77% | RXF 393 renal -82.7% | SF-268 CNS -28% | SF-295 CNS -23.8% | SF-539 CNS -60.1% | UACC-257 melanoma -29.6% | M14 melanoma -24.4%

CCCCCCCCCCCCCCCCCCOc1ccccc1CC(=O)OCC[N+](C)(C)C
active: HOP-62 NSCLC 4.93% | HOP-92 NSCLC -14% | NCI-H522 lung 2.19% | COLO 205 colon -67.3% | MDA-MB-231 breast -2.29% | RXF 393 renal -54% | M14 melanoma 6.22%
inactive: NCI-H23 lung 40.2% | NCI-H226 lung 28.7% | NCI-H322M lung 66.5% | NCI-H460 lung 13.5% | A549/ATCC NSCLC 11.5% | 786-0 renal 20.8% | DU-145 prostate 36.1% | K-562 leukemia 18.6% | MALME-3M melanoma 26.9% | SF-268 CNS 15% | SF-295 CNS 45.8% | SF-539 CNS 21.3% | UACC-257 melanoma 22.3%

COc1ccc(OC)c(/C=N/Nc2ncnc3c2c(C)nn3C)c1
inactive: NCI-H23 lung 106% | NCI-H226 lung 92.6% | NCI-H322M lung 114% | HOP-62 NSCLC 92% | NCI-H460 lung 106% | HOP-92 NSCLC 96.2% | NCI-H522 lung 93.8% | A549/ATCC NSCLC 104% | 786-0 renal 102% | COLO 205 colon 102% | DU-145 prostate 108% | K-562 leukemia 93.2% | MALME-3M melanoma 119% | MDA-MB-231 breast 81% | RXF 393 renal 96.9% | SF-268 CNS 87.1% | SF-295 CNS 99.7% | SF-539 CNS 105% | UACC-257 melanoma 112% | M14 melanoma 101%

Cn1ccnc1C(=O)/C=C/c1ccc(CC(=O)Nc2cc(C(F)(F)F)cc(C(F)(F)F)c2)cc1
inactive: NCI-H23 lung 85.4% | NCI-H226 lung 91.4% | NCI-H322M lung 73.2% | HOP-62 NSCLC 85.9% | NCI-H460 lung 55.3% | HOP-92 NSCLC 87% | NCI-H522 lung 77.4% | A549/ATCC NSCLC 60.1% | 786-0 renal 65.6% | COLO 205 colon 98.3% | DU-145 prostate 73.4% | K-562 leukemia 61.6% | MALME-3M melanoma 77.9% | MDA-MB-231 breast 78.1% | RXF 393 renal 56.2% | SF-268 CNS 64.9% | SF-295 CNS 84.3% | SF-539 CNS 67.1% | UACC-257 melanoma 72.8% | M14 melanoma 80.5%
